Data as given in PubChem BioAssay AID1159580 (chemical genetic matrix, 2015).
The campaign covered roughly 5,500 compounds. About 2,000 (36%) were called active. About 18% were inconclusive and are not listed. No stated cut-off is given here; in the data, active means normalized growth mostly below about 0.91 (no sharp cut-off); inconclusive means no clear call, values can overlap the other calls; inactive means mostly above about 0.92. The list shows a part of the results.

Test: chemical genetic growth profiling, strain panel (AID 1159580);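 further: tested at 20 µM; growth read once vehicle control cultures reached saturation at 30 °C; 1 = growth at the plate median or of vehicle wells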
Settings: S. cerevisiae deletion strains, growth OD

Measured: normalized growth

O=C(/C=C/c1ccccc1)c1ccc(O)cc1O
active: locus YAL021C, strain ccr4, stronger effect = lower value 0.0748 | locus YAL026C, strain drs2, stronger effect = lower value 0.0615 | locus YAL030W, strain snc1, stronger effect = lower value 0.0587 | locus YBL061C, strain skt5, stronger effect = lower value 0.066 | locus YBR009C, strain hhf1, stronger effect = lower value 0.0651 | locus YBR023C, strain chs3, stronger effect = lower value 0.0637 | locus YBR171W, strain sec66, stronger effect = lower value 0.0801 | locus YBR231C, strain swc5, stronger effect = lower value 0.062 | locus YBR279W, strain paf1, stronger effect = lower value 0.0608 | locus YCL011C, strain gbp2, stronger effect = lower value 0.0582 | locus YCL016C, strain dcc1, stronger effect = lower value 0.0631 | locus YCL061C, strain MRC1, stronger effect = lower value 0.0667 | locus YCL069W, strain vba3, stronger effect = lower value 0.0608 | locus YCR088W, strain abp1, stronger effect = lower value 0.0623 | locus YDL005C, strain med2, stronger effect = lower value 0.0755 | locus YDL040C, strain nat1, stronger effect = lower value 0.0609 | locus YDR001C, strain nth1, stronger effect = lower value 0.0596 | locus YDR069C, strain doa4, stronger effect = lower value 0.0834 | locus YDR137W, strain rgp1, stronger effect = lower value 0.0879 | locus YDR159W, strain sac3, stronger effect = lower value 0.0941 | locus YDR195W, strain ref2 0.114 | locus YDR297W, strain sur2, stronger effect = lower value 0.0595 | locus YDR334W, strain swr1, stronger effect = lower value 0.0664 | locus YDR335W, strain msn5, stronger effect = lower value 0.0605 | locus YDR392W, strain spt3, stronger effect = lower value 0.0975 | locus YEL003W, strain gim4, stronger effect = lower value 0.0559 | locus YEL037C, strain rad23, stronger effect = lower value 0.059 | locus YEL061C, strain CIN8 (second series), stronger effect = lower value 0.0607 | locus YER015W, strain faa2, stronger effect = lower value 0.0634 | locus YER016W, strain bim1, stronger effect = lower value 0.0613 | locus YER111C, strain swi4, stronger effect = lower value 0.0739 | locus YER155C, strain BEM2 (second series), stronger effect = lower value 0.0936 | locus YFR010W, strain ubp6, stronger effect = lower value 0.0802 | locus YGL167C, strain pmr1, stronger effect = lower value 0.0759 | locus YGL173C, strain kem1, stronger effect = lower value 0.0714 | locus YGL227W, strain vid30, stronger effect = lower value 0.0642 | locus YGL240W, strain doc1, stronger effect = lower value 0.0905 | locus YGL253W, strain hxk2, stronger effect = lower value 0.054 | locus YHR013C, strain ard1, stronger effect = lower value 0.122 | locus YHR027C, strain rpn1, stronger effect = lower value 0.0687 | locus YHR030C, strain SLT2, stronger effect = lower value 0.101 | locus YHR079C, strain IRE1, stronger effect = lower value 0.113 | locus YHR142W, strain chs7, stronger effect = lower value 0.0687 | locus YJL092W, strain hpr5, stronger effect = lower value 0.0609 | locus YJL095W, strain BCK1 (second series), stronger effect = lower value 0.0568 | locus YJL095W, strain BCK1, stronger effect = lower value 0.131 | locus YJL115W, strain asf1, stronger effect = lower value 0.0751 | locus YJL129C, strain trk1, stronger effect = lower value 0.0857 | locus YJL154C, strain vps35, stronger effect = lower value 0.0627 | locus YJL164C, strain tpk1, stronger effect = lower value 0.0619 | locus YJL166W, strain qcr8, stronger effect = lower value 0.0694 | locus YJL187C, strain SWE1, stronger effect = lower value 0.0592 | locus YJR066W, strain TOR1, stronger effect = lower value 0.000815 | locus YKL160W, strain elf1, stronger effect = lower value 0.0634 | locus YKR026C, strain gcn3, stronger effect = lower value 0.0638 | locus YKR091W, strain srl3, stronger effect = lower value 0.0604 | locus YLL001W, strain dnm1, stronger effect = lower value 0.059 | locus YLL026W, stronger effect = lower value 0.0586 | locus YLL041C, strain sdh2, stronger effect = lower value 0.063 | locus YLR027C, strain aat2, stronger effect = lower value 0.0578 | locus YLR113W, strain HOG1, stronger effect = lower value 0.216 | locus YLR221C, strain rsa3, stronger effect = lower value 0.0573 | locus YLR258W, strain gsy2, stronger effect = lower value 0.0645 | locus YLR262C, strain YPT6 (second series), stronger effect = lower value 0.0856 | locus YLR320W, strain mms22, stronger effect = lower value 0.0956 | locus YLR342W, strain FKS1, stronger effect = lower value 0.064 | locus YLR357W, strain rsc2, stronger effect = lower value 0.137 | locus YLR370C, strain arc18, stronger effect = lower value 0.0633 | locus YLR384C, strain iki3, stronger effect = lower value 0.0625 | locus YML120C, strain ndi1, stronger effect = lower value 0.0602 | locus YMR058W, strain fet3, stronger effect = lower value 0.0605 | locus YMR125W, strain sto1, stronger effect = lower value 0.0837 | locus YMR129W, stronger effect = lower value 0.061 | locus YMR205C, strain PFK2, stronger effect = lower value 0.0908 | locus YMR231W, strain pep5, stronger effect = lower value 0.0723 | locus YNL071W, strain lat1, stronger effect = lower value 0.0616 | locus YNL183C, strain NPR1, stronger effect = lower value 0.000882 | locus YNL209W, strain ssb2, stronger effect = lower value 0.0674 | locus YNL248C, strain rpa49, stronger effect = lower value 0.0717 | locus YNL322C, strain KRE1 (second series), stronger effect = lower value 0.0685 | locus YNR049C, strain mso1, stronger effect = lower value 0.0592 | locus YOR001W, strain rrp6, stronger effect = lower value 0.0669 | locus YOR070C, strain gyp1, stronger effect = lower value 0.0587 | locus YOR080W, strain dia2, stronger effect = lower value 0.0676 | locus YOR083W, strain WHI5, stronger effect = lower value 0.0633 | locus YOR106W, strain vam3, stronger effect = lower value 0.0654 | locus YOR231W, strain MKK1, stronger effect = lower value 0.108 | locus YOR265W, strain rbl2, stronger effect = lower value 0.0582 | locus YOR270C, strain vph1, stronger effect = lower value 0.0904 | locus YOR290C, strain snf2, stronger effect = lower value 0.0728 | locus YPL051W, strain arl3, stronger effect = lower value 0.0614 | locus YPL078C, strain atp4, stronger effect = lower value 0.0665 | locus YPL106C, strain sse1, stronger effect = lower value 0.102 | locus YPL240C, strain hsp82, stronger effect = lower value 0.058 | locus YPL256C, strain CLN2, stronger effect = lower value 0.118
